Data published in PubChem BioAssay AID504329 (Southern Research Specialized Biocontainment Screening …, 2011).
The campaign covered roughly 340,000 compounds. About 1,000 (0.29%) were called active. The list is a sample of the results. Potency and affinity values are given separately. Unmarked numbers belong to inactive results. Cut-off read from the data, not from the text of the source: inconclusive = inhibition above about 27% without an active follow-up result; inactive = below that.

Assay: H1N1 influenza NS1A inhibitors, functional cell based assay (AID 504329)
Details: percent inhibition, at 12.5 µM, active compounds read high

SMILES | inhibition [%]
COc1cc(OC)c2ccc(=O)oc2c1C(CCN1CCCC1)c1ccc(N(C)C)cc1 (configuration not stated) | 21.8
COc1cc(O)c(C(CCN2CCCC2)c2ccc(N(C)C)cc2)c(OC)c1 (configuration not stated) | 26.1
COc1ccc(C(CCN2CCN(c3ccccc3)CC2)c2c(O)cc(OC)cc2OC)cc1 (configuration not stated) | 15.3
COc1cc(OC)c2ccc(=O)oc2c1C(CCN1CCCCC1)c1ccc(N(C)C)cc1 (configuration not stated) | 9.04
NC(=O)CCN1CCN(C(=O)c2ccc3nc(Cc4cccc(Cl)c4)oc3c2)CC1 | -5.64
CCOC(=O)c1c(NC(=O)COC(=O)Cc2n[nH]c(=O)c3ccccc23)sc(C(=O)N(C)C)c1C | -4.28
COc1ccccc1/C=N\Nc1ccccc1[N+](=O)[O-] | 9.18
CCCOc1ccc(/C=N/Nc2ccc(C(=O)O)cc2)c(OCCC)c1 | 10.8
CCCOc1ccc(/C=N/Nc2ccccc2[N+](=O)[O-])c(O)c1 | 3.15
O=[N+]([O-])c1ccc(N/N=C/c2c[nH]c3ccccc23)cc1 | 7.03
CCOc1ccccc1/C=N/Nc1ccccc1[N+](=O)[O-] | 28.9
O=[N+]([O-])c1ccccc1N/N=C\c1ccccc1Cl | 1.01
Cc1cccc(NC(=O)Cn2nc(-c3ccco3)ccc2=O)c1C | 0.81
COC(C[C@H](O)C[C@@H](O)[C@H](C)OCc1ccccc1)OC | -2.93
CCCCOCCCNC(=S)Nc1ccc(S(=O)(=O)N2CCOCC2)cc1 | 0.29
CCCCC1=C(C(=O)OCC)C(C(=O)OCC)Oc2ccccc21 (configuration not stated) | -8.03
COc1ccc(CN(CC(=O)NCc2ccccc2)C(=O)CCC(=O)Nc2ccccn2)cc1 | -6.86
C/C=C(\C)CN1CCC(n2nccc2NC(=O)CCCc2ccccc2)CC1 | -5.21
CCCN(CC(=O)Nc1ccccc1C)C(=O)c1ccc(=O)n(Cc2ccccc2)n1 | 5.93
CN(C)N1C(N)=C(C#N)C(c2cccnc2)C2=C1CCCC2=O (configuration not stated) | 0.98
COc1ccc(Cl)cc1NS(=O)(=O)c1cn(C)nc1C | -6.95
Cc1c(C)n(Cc2ccccc2)c2ccc(C(=O)OCCN(C)C)cc12 | 18.7
Cc1c(C)n(CCN(C)C)c2ccc(C(=O)OCCN(C)C)cc12 | -4.19
Cc1ccc(C)c(-n2cc(CNCCCn3cccn3)c(-c3ccccc3)n2)c1 | -27.8
CCn1ccnc1CN(C)Cc1cn(-c2cc(C)ccc2C)nc1-c1ccccc1 | 7.7

SMILES | inhibition [%]
CCOC(=O)C1(C(=O)OCC)NC(=O)CC1C (configuration not stated) | 1.41
C/C(=N\NC(=O)c1cc(C)nc2ccccc12)c1ccncc1 | 7.15
O=C(N/N=C/c1ccc2ncccc2c1)c1cc(-c2cccs2)nc2ccccc12 | -4.78
NNC(=O)c1cc(-c2cccs2)nc2ccccc12 | 25.3
C/C(=N\NC(=O)c1cc(C)nc2ccccc12)c1ccco1 | -1.27
COc1ccc(CC(=O)Nc2nc(-c3ccncc3)cs2)cc1 | 3.49
Cc1nn(-c2ccccc2)c(N2CCCC2)c1/C=N/NC(=O)c1ccccc1O | -10.1
O=C(Oc1ccc(/C=N/NC(=O)c2ccccc2O)cc1)c1ccccc1 | 1.64
CCOC(=O)C1CCCN(C(=O)C2CCN(Cc3nc(-c4ccc(Cl)cc4)oc3C)CC2)C1 (configuration not stated) | -0.69
COC(=O)c1ccc(COc2ncnc3ccccc23)o1 | 2.36
CC1=C/C(=C(/c2ccc(O)c(C)c2)c2ccccc2S(=O)(=O)O)C=CC1=O | 12.6
CC1=C/C(=C(\c2ccc(O)c(C)c2)c2ccccc2S(=O)(=O)O)C=CC1=O | -2.96
O=[N+]([O-])c1ccc([N+](=O)[O-])c(Nc2ccc(N3CCOCC3)cc2)c1 | -0.167
O=[N+]([O-])c1ccc(N2CCOCC2)c([N+](=O)[O-])c1 | 4.03
NC(=O)c1ccccc1N/C=C/C(=O)c1ccccc1 | 1.83
COc1ccc(Cn2c(=O)[nH]c3cc(C(=O)N4CCN(c5ccc(OC)cc5)CC4)ccc3c2=O)cc1 | -8.57
Cc1ccc(NC(=O)COC(=O)Cn2ccc(C(F)(F)F)n2)cc1Cl | 0.4
CCN=c1scc(-c2ccco2)n1/N=C/c1ccc(OC)c(O)c1 | 28.8
CN=c1scc(-c2ccco2)n1/N=C/c1ccc(O)c(O)c1 | 19.1
CN(CC(=O)Nc1ccccc1Cl)C(=O)C1CCN(C(=O)c2ccc(F)cc2)CC1 | -9.67
Cc1cc(C(=O)Nc2cccc(S(=O)(=O)N3CCOCC3)c2)c2ccccc2n1 | -7.61
O=C(C[n+]1ccccc1)N/N=C/c1cc(Br)ccc1F | 2.1
COc1ccc(Br)cc1/C=N/NC(=O)C[n+]1ccccc1 | -3.17
O=C(C[n+]1ccccc1)N/N=C/c1ccc(Br)cc1 | 3.75
O=C(Cc1ccccc1)N/N=C/c1cc(Br)cc(Br)c1O | -3.61

SMILES | inhibition [%]
O=S(=O)(NN1CCOCC1)c1ccc(Br)cc1 | -5.55
COc1ccc(/C=N/NC(=O)C2c3ccccc3-c3ccccc32)cc1 | 1.63
Cc1ccc(/C=C2\C(=O)NC(=S)N(c3ccccc3F)C2=O)s1 | -6.98
Cc1ccccc1SCC(=O)NNC(=O)c1ccccc1O | -9.27
CCNC(=S)NNC(=O)c1ccncc1 | -6.57
O=C(NNC(=O)c1ccccc1Cl)c1ccccc1Cl | -1.97
CCOC(=O)C1CCN(/C=C2\C(=O)NC(=S)N(CC)C2=O)CC1 | 1.72
O=C(NNC(=O)C1CC=CCC1)c1ccccc1Cl (configuration not stated) | -13.4
O=C1/C(=C/c2cccs2)NC(=S)N1C1CC1 | 25.9
COc1ccc(/C=C2/C(=O)NC(=S)N(C3CC3)C2=O)cc1CN1C(=O)c2ccccc2C1=O | -5.91
Cc1cccc(NC(=O)COc2ccc(/C=N\n3cnnc3)cc2)c1 | -2.09
CS(=O)(=O)N1CCN(C(=O)Cc2ccc(Br)cc2)CC1 | -21.4
O=C(O)/C=C/c1cn(-c2ccccc2)nc1-c1ccccc1 | -7.13
CCOc1ccc(C(C(=O)NC2CCCCC2)N(C(=O)c2ccccn2)c2cccnc2)cc1 (configuration not stated) | -3.97
CCCCCCCCNc1nc(Cl)nc(NCc2ccco2)n1 | -0.33
O=C(O)c1ccccc1NS(=O)(=O)c1cccc2nsnc12 | -1.24
O=C(NNC(=S)NC1CCCCC1)c1ccccc1O | 5.32
O=C(N/N=C/c1c(O)n(C2CCCCC2)c(=S)[nH]c1=O)c1ccccc1O | -5.43
Cn1nccc1C(=O)Nc1sc2c(c1C(N)=O)CCCC2 | -3.24
O=C(Oc1c(CN2CCOCC2)cc(Cl)c2cccnc12)c1ccc(F)cc1 | 5.6
Oc1ccc(CNc2ccccc2F)c2cccnc12 | 12.8
Oc1cc2c(cc1CN1CCc3ccccc3C1)OCO2 | 13.1
Oc1ccc(CNc2ccc(F)cc2)c2cccnc12 | 28.1
CN1CCN(Cc2cc(Cl)c3cccnc3c2OC(=O)c2cccs2)CC1 | -0.27
Oc1c(I)cc(Cl)c2cccnc12 | -16.7

SMILES | inhibition [%]
Oc1ccc(CNc2ccccc2)c2cccnc12 | 10.6
O=c1oc2ccccc2c(O)c1Cc1cc(Cl)c2cccnc2c1O | -5.95
CC(=O)OCC(=O)c1ccc2ccn(C(C)=O)c2c1 | 2.53
c1ccc(CN(Cc2cccs2)C(c2cccs2)c2nnnn2C2CCCC2)cc1 (configuration not stated) | 4.12
CSc1cc(-c2ccc(Cl)cc2)c(C(=O)N2CCCC2)s1 | -3.23
O=S(=O)(c1cc(F)ccc1F)N1CCN(C2CCCCC2)CC1 | 0.25
Cn1c(=Nc2ccccc2)sc2ccccc21 | 9.39
COc1ccc(N=c2sc3ccccc3n2C)cc1 | 1.52
O=C(COC(=O)/C=C/c1cccc(Cl)c1)NC1CCCC1 | -4.83
CC(C)(C)c1ccc(-c2n[nH]c(=S)n2CC2CCCO2)cc1 (configuration not stated) | 3.44
O=C/C=C/c1ccccc1 | 2.7
Cc1ccc(C2=NOC(=O)/C2=C\C=C\c2ccccc2)cc1 | -3.38
CC1=C(C)N(C)[C@H](c2ccccc2Br)[C@H](O)C1=O | -9.31
O=C(CSc1nnc(-c2cccnc2)n1Cc1ccccc1)N1CCOCC1 | 0.45
Cc1ccc(Nc2nc(-c3c(C)nc4ncccn34)cs2)cc1 | -0.31
Cc1nc2ncccn2c1-c1csc(Nc2ccc(O)cc2)n1 | 5.22
S=C(NCc1ccco1)Nc1ccc(Cl)cc1Cl | 0.07
Cc1nc2ccccc2c(=O)n1CCCN1CCOCC1 | -0.85
N=c1n(CCN2CCOCC2)c2ccccc2n1CC(=O)c1cccc([N+](=O)[O-])c1 | 0.36
O=c1[nH]c(-c2ccccn2)nc2sc(-c3ccccc3)cc12 | 1.57
CCc1cc2c(=O)[nH]c(-c3ccncc3)nc2s1 | -1.62
COC(=O)c1cc(NS(=O)(=O)c2ccc(NC(C)=O)cc2)ccc1Cl | 10.8
